# According to PubChem BioAssay AID651551 (Sanford-Burnham Center for Chemical Genomics, 2012):
# Biological target: PEG-3 (UniProt Q6IN02)
# Test: GAPDH versus PEG-3 reporter suppression – cell-based, luminescence, counter-screen for PEG-3 promoter inhibitor project, SAR follow-up (AID 651551)
# Details: HeLa PEG-Prom / GAPDH luciferase reporter, 6 or 24 h, run 3, 6 h; at 99 µM (top of the series)
row,Structure (SMILES),inhibition % (higher = more inhibition) [%]
1,COc1ccccc1Nc1nc(-c2sc(NC(=O)c3ccco3)nc2C)cs1,15.2
2,Cc1cc(NC(=O)c2ccccc2)n(-c2nc3ccccc3n2C)n1,40.4
3,COc1ccc(-n2nc(C(=O)NCC(=O)Nc3cccc(OC)c3)c3ccccc3c2=O)cc1,-17.6
4,Cc1nc(NC(=O)c2ccccc2)sc1-c1csc(Nc2cccc(Cl)c2C)n1,49.3
5,Cc1cc(NC(=O)c2ccccc2C)n(-c2nc3ccccc3[nH]2)n1,53.8
6,Cc1ccc(Cl)cc1Nc1nc(-c2sc(NC(=O)c3ccco3)nc2C)cs1,50.8
7,Cc1nc(NC(=O)c2ccccc2)sc1-c1csc(Nc2ccccc2)n1,27
8,COc1ccc(-n2nc(C(=O)NCC(=O)Nc3ccc(OC)c(OC)c3)c3ccccc3c2=O)cc1,27
9,COCCCNC(=O)c1ccc(Cn2c(=O)c3ccccc3n(Cc3ccccc3C#N)c2=O)cc1,12.9
10,O=C(Nc1nccs1)c1nn(-c2ccccc2)c(=O)c2ccccc12,29.3
11,Cc1cc(NC(=O)c2cccc(C)c2C)n(-c2nc3ccccc3[nH]2)n1,61.3
12,CCCn1nc(C(=O)Nc2nc(-c3ccncc3)cs2)c2ccccc2c1=O,24.5
13,O=C(Nc1nc2ccccc2s1)c1nn(-c2ccccc2)c(=O)c2ccccc12,-12.9
14,CCn1cc(C(=O)NCc2ccco2)c(=O)c2cc(S(=O)(=O)N3CCCC3)ccc21,15.2
15,CCCn1nc(C(=O)Nc2nc3ccccc3s2)c2ccccc2c1=O,36.4
16,COc1ccc(Cl)cc1Nc1nc(-c2sc(NC(=O)c3ccccc3)nc2C)cs1,64.3
17,Cc1cc(NC(=O)c2ccccc2C(F)(F)F)n(-c2nc3ccccc3[nH]2)n1,83.9
18,Cc1cc(NC(=O)c2ccccc2)n(-c2nc3ccccc3[nH]2)n1,76.2
19,CCCn1nc(C(=O)Nc2nc(-c3ccccn3)cs2)c2ccccc2c1=O,34.4
20,Cc1nc(NC(=O)c2ccccc2)sc1-c1csc(Nc2ccccc2Cl)n1,19.9
21,O=C(Nc1nc(-c2ccccc2)cs1)c1nn(-c2ccccc2)c(=O)c2ccccc12,11.7
22,CCn1nc(C(=O)Nc2nc(-c3ccccn3)cs2)c2ccccc2c1=O,39.7
23,COc1ccc(-n2nc(C(=O)NCC(=O)Nc3cc(OC)c(OC)c(OC)c3)c3ccccc3c2=O)cc1OC,9.38
